In PubChem BioAssay AID1159580 (chemical genetic matrix, 2015):
In all, about 5,500 compounds went through this assay and about 2,000 (36%) were called active. Inconclusive results (about 18%) are left out. Rule as the data show it: active = normalized growth mostly below about 0.91 (no sharp cut-off); inconclusive = no clear call, values can overlap the other calls; inactive = mostly above about 0.92. This is one part of the list.

Assay: chemical genetic growth profiling, strain panel (AID 1159580);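 also: tested at 20 µM; growth read once vehicle control cultures reached saturation at 30 °C; 1 = growth at the plate median or of vehicle wells; lower values mean less growth of the strain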
Details: growth OD
[1] = S. cerevisiae deletion strains, locus YAL013W, strain DEP1, active compounds read low
[2] = S. cerevisiae deletion strains, locus YBR229C, strain ROT2, active compounds read low
[3] = S. cerevisiae deletion strains, locus YDL101C, strain DUN1, active compounds read low
[4] = S. cerevisiae deletion strains, locus YDR150W, strain NUM1, active compounds read low
[5] = S. cerevisiae deletion strains, locus YEL061C, strain CIN8, active compounds read low
[6] = S. cerevisiae deletion strains, locus YGR078C, strain PAC10, active compounds read low
[7] = S. cerevisiae deletion strains, locus YHR030C, strain SLT2, active compounds read low
[8] = S. cerevisiae deletion strains, locus YHR087W, strain rtc3, active compounds read low
[9] = S. cerevisiae deletion strains, locus YJR043C, strain POL32, active compounds read low
[10] = S. cerevisiae deletion strains, locus YJR075W, strain HOC1, active compounds read low
[11] = S. cerevisiae deletion strains, locus YKL190W, strain CNB1, active compounds read low
[12] = S. cerevisiae deletion strains, locus YLR039C, strain RIC1, active compounds read low
[13] = S. cerevisiae deletion strains, locus YLR058C, strain SHM2 (second series), active compounds read low
[14] = S. cerevisiae deletion strains, locus YLR085C, strain ARP6, active compounds read low
[15] = S. cerevisiae deletion strains, locus YLR262C, strain YPT6, active compounds read low
[16] = S. cerevisiae deletion strains, locus YML094W, strain GIM5, active compounds read low
[17] = S. cerevisiae deletion strains, locus YMR219W, strain ESC1, active compounds read low
[18] = S. cerevisiae deletion strains, locus YMR263W, strain SAP30, active compounds read low
[19] = S. cerevisiae deletion strains, locus YNL153C, strain GIM3, active compounds read low
[20] = S. cerevisiae deletion strains, locus YNL298W, strain CLA4 (second series), active compounds read low
[21] = S. cerevisiae deletion strains, locus YNL322C, strain KRE1, active compounds read low
[22] = S. cerevisiae deletion strains, locus YNR030W, strain Alg12, active compounds read low
[23] = S. cerevisiae deletion strains, locus YPL055C, strain LGE1, active compounds read low
[24] = S. cerevisiae deletion strains, locus YPL241C, strain CIN2, active compounds read low
[25] = S. cerevisiae deletion strains, locus YPR135W, strain CTF4, active compounds read low
[26] = S. cerevisiae strains, strain wild type, active compounds read low

Measured: normalized growth

FC(F)(F)c1ccc(-c2nc(-c3ccc4c(c3)OCCCO4)cs2)cc1
inactive: [1] 1.03 | [2] 1.01 | S. cerevisiae deletion strains, locus YCL061C, strain MRC1, active compounds read low 0.99 | [3] 0.965 | S. cerevisiae deletion strains, locus YDL134C, strain PPH21, active compounds read low 1 | [4] 1.01 | [5] 1.01 | [6] 1.01 | S. cerevisiae deletion strains, locus YGR229C, strain SMI1, active compounds read low 1.01 | [7] 1.05 | [8] 1.03 | [9] 0.997 | [10] 1.02 | [11] 1.01 | [12] 1.07 | [13] 0.998 | [14] 1.1 | [15] 1.02 | [16] 1.04 | [17] 1.01 | [18] 0.988 | S. cerevisiae deletion strains, locus YMR307W, strain GAS1, active compounds read low 0.987 | [19] 0.992 | [20] 1.02 | [21] 1.01 | [22] 1.01 | [23] 1.06 | [24] 1.03 | [25] 1.27 | [26] 1.01

CC(=O)c1csc(-c2ccc(C(F)(F)F)cc2)n1
inactive: [1] 0.947 | [2] 0.965 | [3] 0.977 | [4] 0.977 | [5] 0.967 | [6] 0.949 | [7] 0.761 | [8] 0.964 | [9] 0.988 | [10] 0.928 | [11] 0.994 | [12] 0.882 | [13] 0.955 | [15] 0.943 | [16] 0.898 | [17] 0.977 | [18] 0.979 | S. cerevisiae deletion strains, locus YNL128W, strain TEP1, active compounds read low 0.99 | [19] 0.954 | [20] 0.911 | [21] 0.971 | [22] 0.943 | [23] 0.892 | [25] 0.658 | [26] 0.997
active: [14] 0.762 | [24] 0.841

O=C(NCc1cccs1)c1csc(Cc2c(Cl)cccc2Cl)n1
inactive: S. cerevisiae deletion strains, locus YAR019C, strain CDC15, active compounds read low 0.986 | S. cerevisiae deletion strains, locus YBL105C, strain PKC1, active compounds read low 0.969 | S. cerevisiae deletion strains, locus YBR135W, strain CKS1, active compounds read low 0.972 | S. cerevisiae deletion strains, locus YBR136W, strain MEC1, active compounds read low 0.995 | S. cerevisiae deletion strains, locus YBR160W, strain CDC28, active compounds read low 0.979 | S. cerevisiae deletion strains, locus YDL017W, strain CDC7, active compounds read low 0.987 | S. cerevisiae deletion strains, locus YDL028C, strain MPS1, active compounds read low 0.969 | [3] 0.981 | S. cerevisiae deletion strains, locus YDL108W, strain KIN28, active compounds read low 0.987 | S. cerevisiae deletion strains, locus YDL132W, strain cdc53, active compounds read low 0.978 | S. cerevisiae deletion strains, locus YDL214C, strain PRR2, active compounds read low 0.992 | S. cerevisiae deletion strains, locus YDR052C, strain DBF4, active compounds read low 0.996 | S. cerevisiae deletion strains, locus YDR054C, strain cdc34, active compounds read low 0.971 | S. cerevisiae deletion strains, locus YDR226W, strain ADK1, active compounds read low 0.971 | S. cerevisiae deletion strains, locus YDR477W, strain SNF1, active compounds read low 0.978 | S. cerevisiae deletion strains, locus YER123W, strain YCK3, active compounds read low 0.985 | S. cerevisiae deletion strains, locus YER133W, strain GLC7, active compounds read low 0.996 | S. cerevisiae deletion strains, locus YFL009W, strain cdc4, active compounds read low 0.957 | S. cerevisiae deletion strains, locus YFL029C, strain CAK1, active compounds read low 0.98 | S. cerevisiae deletion strains, locus YFR003C, strain YPI1, active compounds read low 0.991 | S. cerevisiae deletion strains, locus YFR019W, strain FAB1, active compounds read low 0.988 | S. cerevisiae deletion strains, locus YFR028C, strain CDC14, active compounds read low 0.982 | S. cerevisiae deletion strains, locus YGR040W, strain KSS1, active compounds read low 0.994 | S. cerevisiae deletion strains, locus YGR052W, strain FMP48, active compounds read low 1.06 | S. cerevisiae deletion strains, locus YGR092W, strain DBF2, active compounds read low 0.95 | [7] 0.924 | S. cerevisiae deletion strains, locus YHR079C, strain IRE1, active compounds read low 0.992 | S. cerevisiae deletion strains, locus YHR082C, strain KSP1, active compounds read low 1.02 | S. cerevisiae deletion strains, locus YHR205W, strain SCH9, active compounds read low 0.988 | S. cerevisiae deletion strains, locus YIL147C, strain SLN1, active compounds read low 0.985 | S. cerevisiae deletion strains, locus YJL095W, strain BCK1, active compounds read low 1.01 | S. cerevisiae deletion strains, locus YJL128C, strain PBS2, active compounds read low 0.937 | S. cerevisiae deletion strains, locus YJL157C, strain FAR1, active compounds read low 0.998 | S. cerevisiae deletion strains, locus YJR016C, strain ILV3, active compounds read low 0.99 | S. cerevisiae deletion strains, locus YJR066W, strain TOR1 (second series), active compounds read low 0.98 | S. cerevisiae deletion strains, locus YJR066W, strain TOR1, active compounds read low 0.956 | S. cerevisiae deletion strains, locus YKL048C, strain ELM1, active compounds read low 1 | S. cerevisiae deletion strains, locus YKL067W, strain YNK1, active compounds read low 0.996 | S. cerevisiae deletion strains, locus YKL101W, strain HSL1, active compounds read low 1 | S. cerevisiae deletion strains, locus YKL193C, strain SDS22, active compounds read low 0.99 | S. cerevisiae deletion strains, locus YKL203C, strain TOR2, active compounds read low 1.07 | S. cerevisiae deletion strains, locus YLR113W, strain HOG1, active compounds read low 0.981 | S. cerevisiae deletion strains, locus YLR133W, strain CKI1, active compounds read low 0.99 | S. cerevisiae deletion strains, locus YLR403W, strain SFP1, active compounds read low 0.994 | S. cerevisiae deletion strains, locus YML070W, strain DAK1, active compounds read low 1 | S. cerevisiae deletion strains, locus YMR001C, strain CDC5, active compounds read low 0.986 | S. cerevisiae deletion strains, locus YMR205C, strain PFK2 (second series), active compounds read low 1.01 | S. cerevisiae deletion strains, locus YMR277W, strain FCP1, active compounds read low 0.982 | S. cerevisiae deletion strains, locus YNL006W, strain LST8, active compounds read low 0.987 | S. cerevisiae deletion strains, locus YNL020C, strain ARK1, active compounds read low 1.01 | S. cerevisiae deletion strains, locus YNL161W, strain CBK1, active compounds read low 0.994 | S. cerevisiae deletion strains, locus YNL183C, strain NPR1, active compounds read low 1.07 | S. cerevisiae deletion strains, locus YNL207W, strain RIO2, active compounds read low 0.981 | S. cerevisiae deletion strains, locus YNL222W, strain SSU72, active compounds read low 0.983 | S. cerevisiae deletion strains, locus YNL307C, strain MCK1 (second series), active compounds read low 1.01 | S. cerevisiae deletion strains, locus YOL078W, strain AVO1, active compounds read low 0.991 | S. cerevisiae deletion strains, locus YOL136C, strain PFK27, active compounds read low 1.01 | S. cerevisiae deletion strains, locus YOR061W, strain CKA2, active compounds read low 0.992 | S. cerevisiae deletion strains, locus YOR119C, strain RIO1, active compounds read low 1.03 | S. cerevisiae deletion strains, locus YOR231W, strain MKK1, active compounds read low 0.988 | S. cerevisiae deletion strains, locus YOR329C, strain SCD5, active compounds read low 0.985 | S. cerevisiae deletion strains, locus YPL031C, strain PHO85, active compounds read low 0.988 | S. cerevisiae deletion strains, locus YPL153C, strain RAD53, active compounds read low 0.994 | S. cerevisiae deletion strains, locus YPL204W, strain HRR25, active compounds read low 1 | S. cerevisiae deletion strains, locus YPL209C, strain IPL1, active compounds read low 0.988 | S. cerevisiae deletion strains, locus YPL256C, strain CLN2, active compounds read low 0.985 | S. cerevisiae deletion strains, locus YPR025C, strain CCL1, active compounds read low 0.982 | S. cerevisiae deletion strains, locus YPR106W, strain ISR1, active compounds read low 0.968 | S. cerevisiae deletion strains, locus YPR111W, strain DBF20, active compounds read low 0.965 | S. cerevisiae deletion strains, strain NNK1, active compounds read low 0.977 | S. cerevisiae deletion strains, strain TSCII, active compounds read low 0.986
